Laboratory results from PubChem BioAssay AID2156 (Johns Hopkins Ion Channel Center, 2009).
Among all 310,000 compounds or so, about 3,400 (1.1%) were called active. The entries come from a sample that favours actives as a whole. Unmarked numbers belong to inactive results.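 Rule for the calls: active = fluorescence ratio B-score at most minus 3 library SDs, with starting brightness B-score within 2 library SDs (cut at about -5.5 in these data); inactive = the rest, inconclusive results apart.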

target: Potassium voltage-gated channel subfamily KQT member 2 (Rattus norvegicus) (UniProt O88943); experiment: KCNQ2 channel blockers in CHO-K1 cells – cell-based, FluxOR thallium flux, B-score, primary screen (AID 2156); details: 20 min, at 10 µM; stronger effect = lower value
Sequence (O88943 whole entry, looked up): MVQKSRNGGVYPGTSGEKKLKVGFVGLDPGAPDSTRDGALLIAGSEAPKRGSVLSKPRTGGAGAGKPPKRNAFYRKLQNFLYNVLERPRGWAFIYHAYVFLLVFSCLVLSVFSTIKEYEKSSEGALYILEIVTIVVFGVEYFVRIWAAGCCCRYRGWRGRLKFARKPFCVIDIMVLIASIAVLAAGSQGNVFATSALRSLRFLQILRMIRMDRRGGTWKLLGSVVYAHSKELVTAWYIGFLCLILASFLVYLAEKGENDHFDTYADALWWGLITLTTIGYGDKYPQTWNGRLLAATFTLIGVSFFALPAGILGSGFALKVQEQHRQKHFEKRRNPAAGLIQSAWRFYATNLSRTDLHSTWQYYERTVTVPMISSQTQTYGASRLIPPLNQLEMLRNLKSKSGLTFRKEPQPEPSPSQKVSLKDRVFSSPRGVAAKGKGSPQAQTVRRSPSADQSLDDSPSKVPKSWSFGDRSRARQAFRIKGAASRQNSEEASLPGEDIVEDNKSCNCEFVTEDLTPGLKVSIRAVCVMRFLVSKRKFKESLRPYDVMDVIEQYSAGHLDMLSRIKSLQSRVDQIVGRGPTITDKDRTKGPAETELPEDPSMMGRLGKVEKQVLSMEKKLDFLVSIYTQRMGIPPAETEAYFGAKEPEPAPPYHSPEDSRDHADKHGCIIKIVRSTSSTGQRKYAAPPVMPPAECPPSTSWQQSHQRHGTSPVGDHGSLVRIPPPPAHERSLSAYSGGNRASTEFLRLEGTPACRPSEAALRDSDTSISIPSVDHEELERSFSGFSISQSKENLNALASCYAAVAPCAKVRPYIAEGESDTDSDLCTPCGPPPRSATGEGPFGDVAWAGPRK

Q: With CCOC(=O)c1sc(=NC(=O)c2ccc(Br)cc2)n(C)c1C as the compound, how does the B-score read?
A: inactive

Q: Which B-score does the source give for COC(=O)[C@H](C)[C@H]1C[C@]1(C)[C@H](NC(=O)OCc1ccccc1)c1ccccc1 here?
A: -3.52

Q: Which B-score does the source give for Brc1cnc2ccccc2c1N1CCCCC1 here?
A: inactive

Q: Which B-score does the source give for Cc1ccc(S(=O)(=O)NNC(=S)NC(C)(C)C)cc1 here?
A: -0.78

Q: Cn1c(=O)c2c(nc(SCC(=O)Nc3ccccc3N3CCCCC3)n2C)n(C)c1=O was tested. Which B-score did it give?
A: -0.67

Q: Which B-score does the source give for Cc1cc2nc3n(c2cc1C)CC1CC(C(=O)NCCC(C)C)N(C)C31 (centres undefined) here?
A: inactive

Q: For COCCCN(C(=O)CSCc1ccc(C)cc1)c1c(N)n(Cc2ccccc2)c(=O)[nH]c1=O, which B-score is on record?
A: inactive

Q: COc1ccccc1NC(=O)CSc1nnc(-c2ccoc2C)n1CCc1ccccc1 was tested. Which B-score did it give?
A: -8.21 (active)

Q: For CC(Cc1ccccc1)C(=O)N(C)Cc1ccccc1 (centres undefined), which B-score is on record?
A: -0.83

Q: O=C(OCC(=O)N(CCc1ccccc1)Cc1ccccc1)c1ccccc1[N+](=O)[O-] was tested. Which B-score did it give?
A: -6.77 (active)

Q: For CC(=O)CC(CC(=O)NC1CCCCC1)c1ccccc1 (centres undefined), which B-score is on record?
A: inactive

Q: For CC(Sc1nn(-c2ccc(Cl)cc2)c(=S)s1)C(=O)NCC1CCCO1 (centres undefined), which B-score is on record?
A: -0.45

Q: How did the B-score turn out when O=C(COc1ccccc1)Nc1ccc(F)cc1 was run?
A: -1.43

Q: O=C(Nc1ccccc1N1CCCC1)c1ccc(F)c(S(=O)(=O)N2CCOCC2)c1 was tested. Which B-score did it give?
A: -0.88

Q: Which B-score does the source give for Cc1ccc(C(=O)CN2C(=O)NC3(CCc4ccccc43)C2=O)c(C)c1 (centres undefined) here?
A: -1.41

Q: OC(COc1cccc2ccccc12)CN1CCN(c2ccccn2)CC1 (centres undefined) was tested. Which B-score did it give?
A: inactive

Q: For Cc1cc2oc(=O)cc(CN3CCN(Cc4ccccc4)CC3)c2cc1C, which B-score is on record?
A: inactive

Q: Which B-score does the source give for O=C(c1cccc([N+](=O)[O-])c1)N1CCN(Cc2ccccc2)CC1 here?
A: inactive

Q: Which B-score does the source give for COc1ccc(Cl)cc1NC(=O)CN(C)C(=O)c1cc2ccccc2cc1OC here?
A: -1.83

Q: For CC1CCCCC1NC(=O)c1cc(=O)[nH]c2ccccc12 (centres undefined), which B-score is on record?
A: -0.66

Q: Which B-score does the source give for O=C(CN1CCN(c2ccc(O)cc2)CC1)NC1CCCc2ccccc21 (centres undefined) here?
A: -0.25

Q: How did the B-score turn out when CCCCCCCCCCCCN1C(=O)CSC1c1cccnc1 (centres undefined) was run?
A: -6.52 (active)

Q: CC(=O)O[C@H]1CC[C@@]2(C)[C@@H](CC[C@@H]3[C@@H]2CC[C@]2(C)[C@@H](C(C)(C)O)C[C@@H]32)C1 was tested. Which B-score did it give?
A: inactive

Q: CSc1ccc(S(=O)(=O)NCC(=O)OCC(=O)NC2(C#N)CCCCC2)cc1[N+](=O)[O-] was tested. Which B-score did it give?
A: inactive

Q: Cn1nccc1C(=O)NC1CCCc2c1cnn2-c1ccccc1F (centres undefined) was tested. Which B-score did it give?
A: inactive

Q: For Cc1ccc(-c2nnc(C)c(N3CC(C)OC(C)C3)n2)cc1 (centres undefined), which B-score is on record?
A: -0.19

Q: Which B-score does the source give for CCC1(c2ccccc2)NC(=O)N(CC(=O)c2ccc3c(c2)OCO3)C1=O (centres undefined) here?
A: inactive

Q: Which B-score does the source give for CCc1ccccc1NC(=S)Nc1cc(OC)c(NC(=O)C(C)C)cc1OC here?
A: -0.92

Q: How did the B-score turn out when COc1ccc(NC(=O)CN(C)C(=O)c2ccc(NC3CC3)c([N+](=O)[O-])c2)cc1 was run?
A: inactive

Q: For CCN(CC)CCOc1ccc2c(c1)C(=NNC(=O)c1ccccn1)c1cc(OCCN(CC)CC)ccc1-2, which B-score is on record?
A: -7.1 (active)

Q: How did the B-score turn out when Cc1cc(C)n2nc(C(=O)OC(C)C(=O)c3cc(C)c(C)cc3C)nc2n1 (centres undefined) was run?
A: inactive

Q: With Cc1ccccc1NC(=O)C(C)OC(=O)CCC(=O)N(CC(C)C)c1c(N)n(CC(C)C)c(=O)[nH]c1=O (centres undefined) as the compound, how does the B-score read?
A: inactive

Q: How did the B-score turn out when CCc1ccc(CN2C(=O)c3ccccc3C2C(=O)NCC2CCCO2)cc1 (centres undefined) was run?
A: inactive

Q: For COc1cc(Cl)ccc1OCc1cc(C(=O)N2CC[C@@H]3CCCC[C@H]3C2)no1, which B-score is on record?
A: -3.02

Q: With Clc1cccc(-c2nc3nc4ccccc4nc3n2Cc2ccco2)c1 as the compound, how does the B-score read?
A: -9.06 (active)

Q: How did the B-score turn out when CC(C)c1ccccc1OCC(O)CN(CC(O)COc1cccc2ccccc12)C(C)C (centres undefined) was run?
A: -6.3 (active)

Q: O=C(NCc1ccccn1)Nc1ccc(Cl)cc1 was tested. Which B-score did it give?
A: inactive

Q: How did the B-score turn out when COc1ccc(-c2n[nH]c(C)c2-c2ccccc2OC)c(O)c1 was run?
A: inactive

Q: Which B-score does the source give for CCOc1ccc(S(=O)(=O)Nc2cccc(C(=O)NCC3(N4CCCCC4)CCCCC3)c2)cc1 here?
A: -0.94

Q: With Cc1sc2nc(SCC(N)=O)n(C)c(=O)c2c1C as the compound, how does the B-score read?
A: -0.14

Q: C=CCCN(Cc1ccccc1)S(=O)(=O)c1ccccc1Br was tested. Which B-score did it give?
A: inactive

Q: Which B-score does the source give for CC(=O)n1cc([C@H]2C=C(C(=O)N3CCOCC3)O[C@@H](OCc3ccc(CO)cc3)C2)c2ccccc21 here?
A: -4.18

Q: With Nc1cccnc1Sc1ccccc1 as the compound, how does the B-score read?
A: inactive

Q: For CCc1noc(C)c1C(=O)N1CCCSC1=Nc1ccccc1OC, which B-score is on record?
A: inactive

Q: For COCCNC(=O)COc1ccc(N(C)S(=O)(=O)c2ccc3ccccc3c2)cc1, which B-score is on record?
A: inactive

Q: How did the B-score turn out when CCCCn1c(N)c(N(CC(C)C)C(=O)c2cnc(C)cn2)c(=O)[nH]c1=O was run?
A: inactive

Q: How did the B-score turn out when Cc1ccc2cc(CCNC(=O)c3c(-c4ccccc4Cl)noc3C)c(=O)[nH]c2c1 was run?
A: -1.13

Q: Which B-score does the source give for Cc1ccc(C)c(NC(=O)C2Cc3ccccc3CN2C(=O)OCc2ccccc2)c1 (centres undefined) here?
A: -6.25 (active)

Q: How did the B-score turn out when Cc1ccc(Cc2nnc(SCC(=O)Nc3ccc(C)cc3C)[nH]c2=O)cc1 was run?
A: inactive

Q: Which B-score does the source give for C=CCn1c(SCC(=O)/C(C#N)=C(\C)N)nc2sc(C)c(C)c2c1=O here?
A: -7.77 (active)

Q: For COc1ccc(Cl)cc1NC(=O)COC(=O)C(CC(C)C)N1C(=O)C2CC=CCC2C1=O (centres undefined), which B-score is on record?
A: -5.8 (active)

Q: Cc1ccc(C)c(-n2cc(CN3CCN(C(=O)c4ncn[nH]4)CC3)c(-c3ccccc3)n2)c1 was tested. Which B-score did it give?
A: -1.41

Q: COc1cc(C(=O)Nc2oc(-c3ccccc3)c(-c3ccccc3)c2C#N)cc(OC)c1OC was tested. Which B-score did it give?
A: -6.31 (active)

Q: For COc1ccc(S(=O)(=O)N2CCCCC2)cc1NC(=O)C1CC(=O)N(c2ccc3c(c2)OCCO3)C1 (centres undefined), which B-score is on record?
A: -0.27

Q: For CCOC(=O)c1sc(=S)n2c1[nH]c(=O)c1ccc(C(=O)OC)cc12, which B-score is on record?
A: inactive

Q: How did the B-score turn out when CN(CC(=O)Nc1ccccc1Cl)C(=O)c1ccccc1SCC(=O)N1CCCC1 was run?
A: -0.59

Q: CC12CCC(C(=O)N3CCN(c4ncccn4)CC3)(c3nc4ccccc4nc31)C2(C)C (centres undefined) was tested. Which B-score did it give?
A: -6.6 (active)

Q: How did the B-score turn out when O=C(CSc1nc(=O)n2ccccc2n1)Nc1ccc2c(c1)OCCO2 was run?
A: -1.2

Q: How did the B-score turn out when CCOC(=O)c1c(NC(=O)C(C)Sc2c[nH]c3ccccc23)sc2c1CCC2 (centres undefined) was run?
A: -4.14
